FMDV antiviral: antivirals against foot and mouth disease virus; FMDV antiviral cell-based qHTS; Potency, µM (highest dose often 57.9 µM), actives largely listed as inhibitors; 410,000 compounds, 1.2% hits; AID 1159524; calls by dose curve; tested in HEK293T cells; note: read-out not given here; nearly all actives have a fitted effect of over 45% in size
HCMV inh: human cytomegalovirus inhibition | HFF cells, HCMV-luciferase reporter, 72 h; active compounds read low | activity change, negative = inhibition, % at 57.5 µM | 410,000 compounds, 4.5% hits | AID 1259415; in the data active = activity change below about -60%; inconclusive = no clear call, values can overlap the other calls; inactive = above about -39%
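Inhibition of viral replication was scored as loss of reporter luminescence in HFFs infected with HCMV-luciferase (MOI 1 PFU/cell) for 72 h; compounds tested at 2 doses, normalized to buffer and Salinomycin controls.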
VACV Venus inh: inhibitors of vaccinia virus (Venus reporter); Vaccinia virus Venus reporter expression, fluorescence; Potency, µM (doses to about 36.5 µM), hits mostly inhibitors; 330,000 compounds, 0.46% hits; AID 720580; calls by dose curve; tested in A549 cells; note: nearly all actives have a fitted effect of over 30% in size
VACV mCherry inh: vaccinia inhibition (mCherry reporter) | Vaccinia virus mCherry reporter infection, fluorescence | Potency, µM (titrated, usually from 36.5 µM), hits mostly inhibitors | 310,000 compounds, 0.63% hits; calls by dose curve; tested in A549 cells; note: nearly all actives have a fitted effect of over 35% in size
HCV inh: inhibitors of hepatitis C virus infection; Huh7.5.1 HCVcc-Cre infection, luciferase reporter, 44 h; Potency, µM (top dose mostly 41.8 µM), hits mostly inhibitors; 340,000 compounds, 3.4% hits; AID 651820
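Whole-lifecycle infectious HCVcc-Cre system; cells 1,000/well, compound then virus (~0.5 moi) added 4 h after plating, 44 h culture. Luciferase read 15 sec following 15 min substrate incubation, room temp.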
FBPA Giardia inh: inhibitors of Giardia lamblia fructose-1,6-bisphosphate aldolase. purified Giardia FBPA. Potency, µM (doses to about 59.6 µM), actives largely listed as inhibitors. A8B2U2. 290,000 compounds, 0.71% hits; note: nearly all actives have a fitted effect of over 55% in size
Target sequence (A8B2U2 whole entry, looked up): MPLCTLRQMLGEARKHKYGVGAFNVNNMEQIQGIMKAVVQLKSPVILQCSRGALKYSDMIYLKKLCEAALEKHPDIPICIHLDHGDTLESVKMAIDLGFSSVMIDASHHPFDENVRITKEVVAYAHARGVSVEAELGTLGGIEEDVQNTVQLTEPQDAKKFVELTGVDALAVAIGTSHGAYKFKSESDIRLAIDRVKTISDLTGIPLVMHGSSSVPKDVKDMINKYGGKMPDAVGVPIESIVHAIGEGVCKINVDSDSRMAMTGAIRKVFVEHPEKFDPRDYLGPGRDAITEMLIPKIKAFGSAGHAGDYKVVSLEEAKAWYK
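40 nM FBPA preincubated 10 min at RT with compound (up to 57.5 uM final), then substrate plus GAPDH/TPI/NAD/arsenate coupling and diaphorase/resazurin added. Fluorescence read after 20 min at RT, 525/598 nm.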
A number is an active result; i = inactive; ? = inconclusive; nt = not tested or not shown; + = active, no number; [ ] = dose if it differs, or a comment. Hits are enriched below; roughly 7.5% of the tested compounds scored in any of these assays. Unless noted, calls come from the whole dose curve; as a rule, active = well fitted curve in the direction sought with a large enough effect; inconclusive = small, poorly fitted or top-dose-only effect, or another doubt; inactive = no such curve, though single readings can be large; an effect the other way counts as inactive or inconclusive.

SMILES | FMDV antiviral | HCMV inh | VACV Venus inh | VACV mCherry inh | HCV inh | FBPA Giardia inh
CCOc1ccc(N2Nc3n[nH]c(N)c3N2)cc1 | i | i | ? | 2µM | ? | i
CC1(C)Cc2ccccc2-c2nnc(SCC(=O)Nc3nc4ccccc4s3)n21 | ? | -82.8 | nt | nt | i | i
COP(=O)(OC)SCn1c(=O)oc2cc(Cl)cnc21 | nt | i | nt | nt | nt | nt
COc1cc(/C=C2\N=C(c3ccccc3)NNC2=O)cc(OC)c1OC | i | -81 | i | i | i | i
CCCCNC(=O)c1ccc(N2CCC3(CC2)OCCO3)c([N+](=O)[O-])c1 | i | i | i | i | i | i
CCOC(=O)CN(C)C(=O)C1CCCN1C(=O)OC(C)(C)C (stereo not drawn) | i | i | i | i | i[8.37 µM] | i
Nc1nc(NCC2CCCO2)nc(Nc2ccccc2)c1[N+](=O)[O-] (stereo not drawn) | i | i | i | i | i | i
Cc1oc(-c2ccc(C(=O)NCCC(C)C)cc2)nc1CS(=O)(=O)c1ccccc1 | i | i | i | i | nt | nt
CCN1C(=O)C(CC(=O)Nc2ccc(OC)cc2)N(CCN2CCOCC2)C1=S (stereo not drawn) | i | i | nt | nt | i | i
O=C(Cc1ccc(Cl)cc1)N/N=C/c1ccc(O)c(O)c1 | i | i | i | i | nt | nt
CCN(CC(O)CON=C1c2ccccc2-c2ccccc21)S(=O)(=O)c1ccc(Cl)cc1 (stereo not drawn) | i | i | i | ? | 10µM | i
COc1ccc2c([N+](=O)[O-])c(C)[nH]c2c1 | nt | i | nt | nt | nt | nt
CS(=O)(=O)N(CC(=O)NC1CC2CCC1C2)c1cccc(C(F)(F)F)c1 (stereo not drawn) | i | -103.0 | i | ? | i | i
Cc1cnc(CNc2ccnc(-c3ccccc3C)n2)cn1 | i | nt | nt | nt | nt | i
CCC(=O)Nc1ccc(C(=O)c2ccccc2)cc1 | i | i | i | nt | i | i
CN1CCN(c2ccnc(N(C)CCCCCCN)n2)CC1 | nt | nt | i | i | nt | nt
COc1cccc(C(=O)Nc2cccc(NC(=O)c3ccccc3Cl)c2)c1 | i | -96.7 | nt | nt | i | i
O=C(/C=C/c1ccc(Br)cc1)NC(=O)c1ccccc1O | i | -102 | ? | ? | i | i
O=C(Nc1cccc(-c2cccc(Cl)c2)c1)C1CCN(Cc2ccccn2)CC1 | i | -74 | i | ? | 10µM | nt
Cn1cncc1C#Cc1c(-c2ccc(S(C)(=O)=O)cc2)sc2ccccc12 | ? | i | ? | ? | i | nt
CCOC(=O)c1c(-c2ccco2)csc1NC(=O)CSc1nnc(N)s1 | i | i | i | i | 11.2µM | nt
O=C(NCc1ccccc1)c1ccc2c(c1)N(Cc1ccc(F)cc1)CCS2 | i | i | i | i | nt | nt
Cc1c(C(=O)N2CCCC2)oc2c1-c1nn(CC(=O)NCCCOC(C)C)cc1CC2 | ? | ? | i | i | i | nt
COc1cc(CNc2ccc3[nH]c(=O)[nH]c3c2)ccc1OCc1ccccc1C | ? | -70.1 | ? | ? | i | i
COc1ccc(OCc2cccc(C(=O)O)c2)cc1 | 1µM | i | i | i | i | i
SMILES | FMDV antiviral | HCMV inh | VACV Venus inh | VACV mCherry inh | HCV inh | FBPA Giardia inh
Cc1ccnc(NC(=O)CCCc2c[nH]c3ccccc23)c1 | i | -101 | ? | ? | i | nt
COc1ccc(-n2c(=O)c3ccc(C(=O)NCc4ccc(C)cc4)cc3n(CC(=O)Nc3ccc(C)cc3)c2=O)cc1 | i | -70.8 | ? | i | nt | nt
O=C(NCc1ccccc1)C1Cc2c(-c3cccc(F)c3)ccnc2O1 (stereo not drawn) | i | -69 | ? | i | nt | nt
CC(C)[C@H](N)c1cn([C@@H](CO)C(=O)N2CCNCC2)nn1 | i | i | i | i | i | nt
Cc1ccc(NC(=O)c2cc(NC(=O)c3ccco3)ccc2N2CCOCC2)cc1 | i | i | nt | nt | 12.6µM | i
CC(C)(C)C(=O)Nc1nnc(COc2ccc(Cl)cc2)s1 | i | i | i | i | ? | i
Oc1ccc(CCNc2ncnc3ccc(Cl)cc23)cc1 | 10µM | -98 | ? | ? | 3.2µM | i
COc1ccc(NC(=O)c2c(F)c(F)c(F)c(F)c2F)cc1Cl | i | i | ? | ? | ? | i
CC(C)=CCC/C(C)=C/CNC(=O)C[C@H]1C[C@H](C(=O)N2CCOCC2)[C@@]2(CCC3CCCC3)c3[nH]c4cc(CCC(=O)N(C)C)ccc4c3CCN2C1=O | ? | -108 | ? | ? | 11µM | nt
COC(C/C=C/C(=O)[C@H](C)OCc1ccccc1)OC | 35.5µM | nt | i | i | i[8.37 µM] | nt
Cc1nnc(NC(=O)c2cccc(S(=O)(=O)N(C)c3cccc(Cl)c3)c2)s1 | i | i | nt | nt | i | nt
CCC(=NCCc1c[nH]c2ccccc12)c1c(O)n(C)c(=O)n(C)c1=O | 15.8µM | -75.1 | nt | nt | 4.47µM | i
O=C(CN1Cc2ccccc2OC(c2ccsc2)C1)N1CCC(c2nc3ccccc3[nH]2)CC1 (stereo not drawn) | i | nt | i | i | nt | nt
CC(=O)c1ccc(OCCCC(=O)Nc2ccc(Cl)c(S(=O)(=O)N3CCOCC3)c2)cc1 | 16µM | -79 | nt | nt | 2.5µM | nt
CCOc1ccc(-n2c(C)cc(C(=O)CCl)c2C)cc1 | 28µM | -92 | i | i | ? | i
O=C(Oc1ccc([N+](=O)[O-])cc1)C1CC(=O)N(c2ccc3c(c2)OCCO3)C1 (stereo not drawn) | i | -100 | i | i | i | nt
Fc1cccc(CNc2ncnc3ccc(-c4ccc5c(c4)OCO5)cc23)c1 | ? | -92.1 | nt | nt | nt | nt
Cn1cc(/C=N/NC(=O)c2ccccc2O)c2ccccc21 | i | i | nt | nt | i | i
O=C1NC(=S)N/C1=C/c1cc2c(cc1[N+](=O)[O-])OCO2 | i | -80 | i | i | i | i
CCOc1ccc(Nc2nc(NCC3CCCO3)c3ccccc3n2)cc1 (stereo not drawn) | 25µM | i | ? | i | ? | i
O=C(N/N=C/c1cc(Br)c(Br)o1)c1cc2ccccc2o1 | i | + | i | i | i | i
CC1CC(Cl)CCC1C(=O)OC(C)(C)C (stereo not drawn) | i | nt | i | i | nt | i
CC(=O)N1CC(=O)N2[C@@H](CO)[C@@H](c3ccc(Br)cc3)[C@@H]2C1 | nt | i | nt | nt | nt | nt
COC(=O)c1cc(-c2ccccc2)sc1NC(=O)CN1C(=O)c2ccccc2C1=O | i | -64 | nt | nt | ? | i
COc1cc(C(=O)OCC(=O)Nc2cccc(S(=O)(=O)N3CCOCC3)c2)ccc1OCC(C)C | i | i | i | i | i | nt
C#CCOCCOCCOCCNc1nc(N2CCN(C(=O)[C@H](CCCN=C(N)N)n3cc(C(N)[C@@H](C)CC)nn3)CC2)nc(N2CCN(C(=O)[C@H](CCCCN)n3cc([C@@H](N)CC(N)=O)nn3)CC2)n1 (stereo partly drawn) | i | i | i | i | ? | nt
CCc1c(C)nc2ncnn2c1N1CCN(S(=O)(=O)c2ccc(OC)cc2)CC1 | i | -71.9 | i | i | 1.78µM | i

Bioassay records: PubChem BioAssay, National Center for Advancing Translational Sciences (NCATS)
